What all share (test): DAPPL (digital affinity profiling via proximity ligation, sequencing); 10 mM Tris-HCl pH 7.5, 50 mM NaCl, 1 mM DTT, 4% glycerol, room temperature, 30 min; GST-TFs on glutathione beads, 16-mer random dsDNA library, 0.1% formaldehyde crosslink after washing; high values mean tight binding
The target in one assay is T1, FEV (Homo sapiens, UniProt Q99581 1-238).
T1 sequence: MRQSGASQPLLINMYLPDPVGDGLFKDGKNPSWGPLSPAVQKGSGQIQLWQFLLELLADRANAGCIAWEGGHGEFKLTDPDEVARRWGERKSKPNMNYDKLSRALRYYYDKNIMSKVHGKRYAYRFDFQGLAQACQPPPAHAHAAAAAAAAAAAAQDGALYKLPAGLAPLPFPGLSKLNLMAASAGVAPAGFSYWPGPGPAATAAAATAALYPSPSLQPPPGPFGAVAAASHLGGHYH
To be noted: protein: recombinant; tags: N-terminal GST; dsDNA, one strand shown. The gist of the method:
(§1)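 Binding signal is defined as a hexamer's read frequency for one factor over its frequency for the tag-only sample. To obtain reads, GST-fused human transcription factors were expressed in yeast, captured on glutathione beads, barcoded with DNA and pooled with that sample. Pools met 200 nmole of a 16-mer random double-stranded DNA library in Tris/NaCl/DTT/glycerol buffer for 30 min at room temperature before washing, 0.1% formaldehyde crosslinking, proximity ligation (BsaI/T4 ligase, 1 h, 37 °C), PCR and Illumina NextSeq500 sequencing.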

Another assay deals with ETV5 (Homo sapiens, UniProt P41161 1-510). The conditions noted are these: protein: recombinant; tags: N-terminal GST; dsDNA, one strand shown. In outline: as §1
The target in another assay is HSF1 (Homo sapiens, UniProt Q00613 1-529). The conditions noted are these: protein: recombinant; tags: N-terminal GST; chain copies: 3; dsDNA, one strand shown. In outline: as §1
The target of a further assay is T2, SPIC (Homo sapiens, UniProt Q8N5J4 1-248).
T2 sequence: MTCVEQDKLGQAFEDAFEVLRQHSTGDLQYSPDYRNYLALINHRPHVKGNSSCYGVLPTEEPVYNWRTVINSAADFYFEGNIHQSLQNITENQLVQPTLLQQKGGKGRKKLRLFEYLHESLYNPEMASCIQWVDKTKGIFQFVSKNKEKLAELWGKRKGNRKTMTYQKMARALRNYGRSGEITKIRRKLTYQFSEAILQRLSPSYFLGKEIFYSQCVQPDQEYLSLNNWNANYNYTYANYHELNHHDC
To be noted: protein: recombinant; tags: N-terminal GST; dsDNA, one strand shown. In outline:
as §1

A further assay deals with ELF4 (Homo sapiens, UniProt Q99607 1-663). The conditions noted are these: protein: recombinant; tags: N-terminal GST; dsDNA, one strand shown. In outline: as §1
Another assay has as its target T3, ELK4 (Homo sapiens, UniProt P28324-2 1-405).
T3 sequence: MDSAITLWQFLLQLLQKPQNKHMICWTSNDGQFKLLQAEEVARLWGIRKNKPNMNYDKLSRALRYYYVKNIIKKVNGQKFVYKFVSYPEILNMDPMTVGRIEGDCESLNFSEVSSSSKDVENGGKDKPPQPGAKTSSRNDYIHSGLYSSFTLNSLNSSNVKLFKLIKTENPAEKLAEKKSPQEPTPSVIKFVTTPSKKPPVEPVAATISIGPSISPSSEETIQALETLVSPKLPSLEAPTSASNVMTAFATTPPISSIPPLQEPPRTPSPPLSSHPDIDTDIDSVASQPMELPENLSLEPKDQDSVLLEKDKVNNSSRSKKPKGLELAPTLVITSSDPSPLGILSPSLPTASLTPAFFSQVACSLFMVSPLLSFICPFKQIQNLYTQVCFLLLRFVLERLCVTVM
The conditions noted are these: protein: recombinant; tags: N-terminal GST; dsDNA, one strand shown. The gist of the method: as §1

Another assay addresses T4, ETV2 (Homo sapiens, UniProt O00321 1-342).
T4 sequence: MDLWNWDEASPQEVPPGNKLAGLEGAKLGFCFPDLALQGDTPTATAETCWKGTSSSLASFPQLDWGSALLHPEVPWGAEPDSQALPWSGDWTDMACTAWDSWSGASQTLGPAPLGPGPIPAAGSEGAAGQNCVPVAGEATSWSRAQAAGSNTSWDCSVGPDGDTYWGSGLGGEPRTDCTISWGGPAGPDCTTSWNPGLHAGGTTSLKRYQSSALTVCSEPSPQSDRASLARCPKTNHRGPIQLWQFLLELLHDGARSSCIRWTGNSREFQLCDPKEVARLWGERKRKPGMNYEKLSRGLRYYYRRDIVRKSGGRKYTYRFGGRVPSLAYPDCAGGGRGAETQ
The conditions noted are these: protein: recombinant; tags: N-terminal GST; dsDNA, one strand shown. The gist of the method: as §1

The next assay addresses T5, ELF3 (Homo sapiens, UniProt P78545 1-371).
T5 sequence: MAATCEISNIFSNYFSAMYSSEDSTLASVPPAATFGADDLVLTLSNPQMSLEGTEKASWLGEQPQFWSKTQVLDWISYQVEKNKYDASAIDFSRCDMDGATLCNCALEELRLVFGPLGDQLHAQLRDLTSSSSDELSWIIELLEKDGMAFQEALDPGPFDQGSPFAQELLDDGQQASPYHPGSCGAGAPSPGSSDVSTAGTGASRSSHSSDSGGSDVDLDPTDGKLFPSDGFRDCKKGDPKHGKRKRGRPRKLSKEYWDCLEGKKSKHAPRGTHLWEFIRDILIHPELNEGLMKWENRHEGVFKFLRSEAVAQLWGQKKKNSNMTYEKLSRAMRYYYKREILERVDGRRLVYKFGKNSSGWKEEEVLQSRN
To be noted: protein: recombinant; tags: N-terminal GST; dsDNA, one strand shown. In outline: as §1

The target of another assay is CRX (Homo sapiens, UniProt O43186 1-299). To be noted: protein: recombinant; tags: N-terminal GST; dsDNA, one strand shown. The gist of the method:
as §1

Another assay has as its target ETV1 (Homo sapiens, UniProt P50549 1-477). The conditions noted are these: protein: recombinant; tags: N-terminal GST; dsDNA, one strand shown. The gist of the method:
as §1

The target of the next assay is T6, ERF (Homo sapiens, UniProt P50548 1-548).
T6 sequence: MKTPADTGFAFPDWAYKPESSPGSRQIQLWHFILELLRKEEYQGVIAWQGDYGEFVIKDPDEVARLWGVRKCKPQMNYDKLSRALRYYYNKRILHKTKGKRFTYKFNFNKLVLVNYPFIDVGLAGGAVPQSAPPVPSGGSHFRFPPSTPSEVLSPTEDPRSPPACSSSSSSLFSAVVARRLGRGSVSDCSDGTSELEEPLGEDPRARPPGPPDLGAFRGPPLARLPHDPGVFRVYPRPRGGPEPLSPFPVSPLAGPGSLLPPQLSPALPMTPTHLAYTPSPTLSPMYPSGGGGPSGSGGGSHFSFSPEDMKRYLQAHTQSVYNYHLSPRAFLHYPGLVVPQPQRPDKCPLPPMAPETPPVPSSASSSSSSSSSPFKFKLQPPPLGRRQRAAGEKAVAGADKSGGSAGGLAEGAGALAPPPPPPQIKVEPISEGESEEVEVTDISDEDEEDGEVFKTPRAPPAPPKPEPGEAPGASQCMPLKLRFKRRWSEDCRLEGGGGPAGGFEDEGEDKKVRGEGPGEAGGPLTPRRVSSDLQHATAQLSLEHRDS
To be noted: protein: recombinant; tags: N-terminal GST; dsDNA, one strand shown. The gist of the method: as §1

Another assay has as its target T7, ETV3L (Homo sapiens, UniProt Q6ZN32 1-361).
T7 sequence: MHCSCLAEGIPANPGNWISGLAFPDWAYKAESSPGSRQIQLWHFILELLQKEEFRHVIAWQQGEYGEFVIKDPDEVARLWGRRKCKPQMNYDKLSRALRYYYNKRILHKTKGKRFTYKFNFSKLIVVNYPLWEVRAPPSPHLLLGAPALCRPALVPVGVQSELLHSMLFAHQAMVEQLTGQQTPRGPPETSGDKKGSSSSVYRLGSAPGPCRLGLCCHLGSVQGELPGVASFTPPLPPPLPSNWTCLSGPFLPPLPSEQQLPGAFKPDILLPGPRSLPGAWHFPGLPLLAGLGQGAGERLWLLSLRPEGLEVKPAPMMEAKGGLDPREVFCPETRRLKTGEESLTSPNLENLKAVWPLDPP
To be noted: protein: recombinant; tags: N-terminal GST; dsDNA, one strand shown. In outline: as §1

A further assay concerns the target T8, ETS2 (Homo sapiens, UniProt P15036 1-469).
T8 sequence: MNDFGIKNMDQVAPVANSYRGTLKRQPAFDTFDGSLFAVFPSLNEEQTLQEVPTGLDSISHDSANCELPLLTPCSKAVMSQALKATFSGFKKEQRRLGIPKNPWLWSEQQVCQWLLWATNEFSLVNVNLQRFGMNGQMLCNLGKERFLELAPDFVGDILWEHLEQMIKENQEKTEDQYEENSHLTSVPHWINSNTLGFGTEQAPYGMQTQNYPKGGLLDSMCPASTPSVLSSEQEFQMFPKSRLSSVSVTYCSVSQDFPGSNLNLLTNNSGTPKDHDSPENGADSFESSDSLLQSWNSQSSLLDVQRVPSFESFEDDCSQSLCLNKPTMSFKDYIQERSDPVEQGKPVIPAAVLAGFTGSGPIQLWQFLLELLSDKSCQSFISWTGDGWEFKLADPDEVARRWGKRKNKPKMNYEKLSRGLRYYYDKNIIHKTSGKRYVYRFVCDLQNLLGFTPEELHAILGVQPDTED
The conditions noted are these: protein: recombinant; tags: N-terminal GST; dsDNA, one strand shown. The gist of the method: as §1

The next assay deals with T9, SPDEF (Homo sapiens, UniProt O95238 1-335).
T9 sequence: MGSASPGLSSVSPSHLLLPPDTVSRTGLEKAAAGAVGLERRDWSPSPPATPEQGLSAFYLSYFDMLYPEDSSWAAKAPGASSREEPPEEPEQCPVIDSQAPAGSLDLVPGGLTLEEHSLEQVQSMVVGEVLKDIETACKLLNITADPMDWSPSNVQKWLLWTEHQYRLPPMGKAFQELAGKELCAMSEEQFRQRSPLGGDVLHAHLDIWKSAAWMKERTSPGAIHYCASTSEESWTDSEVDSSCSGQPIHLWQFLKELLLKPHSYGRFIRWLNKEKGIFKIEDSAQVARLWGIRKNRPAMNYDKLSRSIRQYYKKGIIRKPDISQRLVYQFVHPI
To be noted: protein: recombinant; tags: N-terminal GST; dsDNA, one strand shown. The gist of the method: as §1

In the next assay the target is T10, ETV7 (Homo sapiens, UniProt Q9Y603 1-341).
T10 sequence: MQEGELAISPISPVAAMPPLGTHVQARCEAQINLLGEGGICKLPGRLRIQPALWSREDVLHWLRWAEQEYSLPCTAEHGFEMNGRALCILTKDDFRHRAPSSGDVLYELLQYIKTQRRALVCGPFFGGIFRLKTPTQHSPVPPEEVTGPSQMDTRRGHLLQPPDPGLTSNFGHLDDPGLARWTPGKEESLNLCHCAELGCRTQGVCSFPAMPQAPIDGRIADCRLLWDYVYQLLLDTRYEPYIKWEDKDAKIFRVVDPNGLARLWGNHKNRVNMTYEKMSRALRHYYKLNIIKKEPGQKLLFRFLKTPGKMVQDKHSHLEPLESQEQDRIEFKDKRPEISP
To be noted: protein: recombinant; tags: N-terminal GST; dsDNA, one strand shown. In outline:
as §1

A further assay addresses T11, ELF5 (Homo sapiens, UniProt Q9UKW6-2 1-255).
T11 sequence: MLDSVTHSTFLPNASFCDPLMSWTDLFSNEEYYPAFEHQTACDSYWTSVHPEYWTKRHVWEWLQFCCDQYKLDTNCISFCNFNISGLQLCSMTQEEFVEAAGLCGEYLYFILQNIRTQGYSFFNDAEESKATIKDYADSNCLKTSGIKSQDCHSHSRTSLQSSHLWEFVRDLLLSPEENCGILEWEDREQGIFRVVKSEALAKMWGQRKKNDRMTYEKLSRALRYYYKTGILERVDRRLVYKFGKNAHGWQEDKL
The conditions noted are these: protein: recombinant; tags: N-terminal GST; dsDNA, one strand shown. The gist of the method: as §1

The next assay deals with T12, ETV3 (Homo sapiens, UniProt P41162-2 1-143).
T12 sequence: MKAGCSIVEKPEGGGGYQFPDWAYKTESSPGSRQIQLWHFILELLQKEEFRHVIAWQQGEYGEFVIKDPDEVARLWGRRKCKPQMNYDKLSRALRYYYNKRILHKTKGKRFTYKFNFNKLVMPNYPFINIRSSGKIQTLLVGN
The conditions noted are these: protein: recombinant; tags: N-terminal GST; dsDNA, one strand shown. The gist of the method: as §1

The target of another assay is ETV6 (Homo sapiens, UniProt P41212 1-452). The conditions noted are these: protein: recombinant; tags: N-terminal GST; dsDNA, one strand shown. The gist of the method:
as §1

Sequence of ETV6 (P41212 whole entry): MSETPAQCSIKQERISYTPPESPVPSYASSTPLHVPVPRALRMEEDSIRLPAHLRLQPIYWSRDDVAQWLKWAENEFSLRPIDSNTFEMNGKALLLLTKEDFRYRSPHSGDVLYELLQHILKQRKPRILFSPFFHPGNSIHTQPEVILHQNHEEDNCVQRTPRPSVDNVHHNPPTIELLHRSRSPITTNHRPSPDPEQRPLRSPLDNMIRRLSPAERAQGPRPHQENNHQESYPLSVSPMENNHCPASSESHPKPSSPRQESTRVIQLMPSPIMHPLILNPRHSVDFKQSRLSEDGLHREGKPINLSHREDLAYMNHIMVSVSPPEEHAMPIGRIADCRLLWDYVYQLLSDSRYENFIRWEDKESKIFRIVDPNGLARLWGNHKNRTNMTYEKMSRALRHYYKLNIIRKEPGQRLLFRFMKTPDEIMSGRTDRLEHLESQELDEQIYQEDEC
Sequence of ELF4 (Q99607 whole entry): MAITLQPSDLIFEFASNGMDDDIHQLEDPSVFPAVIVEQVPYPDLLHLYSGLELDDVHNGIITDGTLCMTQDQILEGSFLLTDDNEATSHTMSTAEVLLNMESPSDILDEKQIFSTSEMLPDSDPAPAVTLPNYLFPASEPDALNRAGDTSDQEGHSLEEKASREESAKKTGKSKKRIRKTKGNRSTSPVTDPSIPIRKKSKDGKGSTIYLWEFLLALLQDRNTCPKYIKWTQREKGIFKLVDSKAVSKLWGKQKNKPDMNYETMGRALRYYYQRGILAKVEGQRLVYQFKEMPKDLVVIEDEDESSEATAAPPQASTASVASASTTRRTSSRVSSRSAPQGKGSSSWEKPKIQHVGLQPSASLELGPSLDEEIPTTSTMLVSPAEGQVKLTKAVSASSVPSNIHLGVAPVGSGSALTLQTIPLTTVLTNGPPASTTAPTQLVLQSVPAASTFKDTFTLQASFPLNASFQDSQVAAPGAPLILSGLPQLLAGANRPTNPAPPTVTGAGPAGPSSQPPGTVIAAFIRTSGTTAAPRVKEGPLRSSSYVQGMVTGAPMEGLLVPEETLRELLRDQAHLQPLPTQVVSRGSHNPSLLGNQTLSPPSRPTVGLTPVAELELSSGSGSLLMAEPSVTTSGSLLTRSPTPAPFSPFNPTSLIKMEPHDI
Sequence of HSF1 (Q00613 whole entry): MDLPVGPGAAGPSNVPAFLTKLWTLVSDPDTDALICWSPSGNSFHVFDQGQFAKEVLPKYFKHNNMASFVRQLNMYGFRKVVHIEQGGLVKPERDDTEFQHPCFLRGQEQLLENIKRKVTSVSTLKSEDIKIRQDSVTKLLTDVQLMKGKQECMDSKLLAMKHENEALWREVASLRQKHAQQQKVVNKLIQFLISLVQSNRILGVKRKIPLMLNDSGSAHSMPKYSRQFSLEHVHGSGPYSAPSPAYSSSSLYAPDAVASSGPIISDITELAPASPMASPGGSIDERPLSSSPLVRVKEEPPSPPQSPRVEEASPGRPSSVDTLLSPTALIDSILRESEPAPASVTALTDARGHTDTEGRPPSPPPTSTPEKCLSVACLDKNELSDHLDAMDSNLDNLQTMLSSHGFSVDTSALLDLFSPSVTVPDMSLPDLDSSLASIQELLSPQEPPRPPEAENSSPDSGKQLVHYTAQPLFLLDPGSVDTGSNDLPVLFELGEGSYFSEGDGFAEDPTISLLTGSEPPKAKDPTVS
Sequence of ETV1 (P50549 whole entry): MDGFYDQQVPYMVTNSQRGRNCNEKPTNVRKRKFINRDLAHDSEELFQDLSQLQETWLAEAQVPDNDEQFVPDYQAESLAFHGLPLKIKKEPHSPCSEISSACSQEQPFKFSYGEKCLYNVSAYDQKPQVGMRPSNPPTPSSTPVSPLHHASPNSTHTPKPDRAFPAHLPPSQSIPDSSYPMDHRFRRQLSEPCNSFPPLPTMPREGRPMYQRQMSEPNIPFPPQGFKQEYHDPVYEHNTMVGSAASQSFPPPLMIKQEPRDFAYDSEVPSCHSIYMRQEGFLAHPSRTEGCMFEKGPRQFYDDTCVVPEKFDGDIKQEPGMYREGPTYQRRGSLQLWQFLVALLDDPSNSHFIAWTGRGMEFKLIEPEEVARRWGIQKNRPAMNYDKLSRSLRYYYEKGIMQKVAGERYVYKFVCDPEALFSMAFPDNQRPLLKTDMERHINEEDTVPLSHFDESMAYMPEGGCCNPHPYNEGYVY
Sequence of CRX (O43186 whole entry): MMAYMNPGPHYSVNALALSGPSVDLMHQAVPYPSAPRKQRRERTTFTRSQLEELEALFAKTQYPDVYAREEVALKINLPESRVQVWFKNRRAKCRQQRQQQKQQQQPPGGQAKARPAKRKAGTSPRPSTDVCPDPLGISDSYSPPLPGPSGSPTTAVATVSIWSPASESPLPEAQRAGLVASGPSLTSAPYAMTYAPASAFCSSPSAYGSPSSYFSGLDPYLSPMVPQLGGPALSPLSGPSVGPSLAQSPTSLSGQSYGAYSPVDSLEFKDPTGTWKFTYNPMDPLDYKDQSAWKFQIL
Sequence of ETV5 (P41161 whole entry): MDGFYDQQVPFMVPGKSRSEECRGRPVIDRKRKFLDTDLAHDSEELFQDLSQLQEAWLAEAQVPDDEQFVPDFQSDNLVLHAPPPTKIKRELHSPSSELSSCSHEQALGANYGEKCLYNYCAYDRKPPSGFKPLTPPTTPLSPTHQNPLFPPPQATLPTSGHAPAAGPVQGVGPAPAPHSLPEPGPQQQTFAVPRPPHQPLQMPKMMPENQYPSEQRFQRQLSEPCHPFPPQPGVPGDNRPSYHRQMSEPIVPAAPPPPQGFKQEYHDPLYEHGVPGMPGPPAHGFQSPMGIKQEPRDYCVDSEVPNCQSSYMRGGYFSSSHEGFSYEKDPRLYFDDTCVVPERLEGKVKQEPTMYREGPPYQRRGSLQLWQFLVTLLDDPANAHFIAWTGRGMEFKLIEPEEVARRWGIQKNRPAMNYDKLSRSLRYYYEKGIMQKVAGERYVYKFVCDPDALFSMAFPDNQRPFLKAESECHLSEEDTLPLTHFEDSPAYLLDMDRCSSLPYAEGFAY

Regarding GCCTAC, the binding signal with FEV was 1.2 fold enrichment (6-mer frequency, TF over GST control); with ETV5, 1.16 fold enrichment (6-mer frequency, TF over GST control); in the assay with HSF1 it was 1.01 fold enrichment (6-mer frequency, TF over GST control); with SPIC, 1.37 fold enrichment (6-mer frequency, TF over GST control); with ELF4, 1.26 fold enrichment (6-mer frequency, TF over GST control); in the assay with ELK4 it was 1.38 fold enrichment (6-mer frequency, TF over GST control). Further, the binding signal was 1.16 fold enrichment (6-mer frequency, TF over GST control) in the assay with ETV2; 1.1 fold enrichment (6-mer frequency, TF over GST control) with ELF3; 1.12 fold enrichment (6-mer frequency, TF over GST control) in the assay with CRX; 1.2 fold enrichment (6-mer frequency, TF over GST control) with ETV1; 1.12 fold enrichment (6-mer frequency, TF over GST control) with ERF; 1.29 fold enrichment (6-mer frequency, TF over GST control) with ETV3L. Moreover, the binding signal with ETS2 is 1.23 fold enrichment (6-mer frequency, TF over GST control); with SPDEF, 1.12 fold enrichment (6-mer frequency, TF over GST control); with ETV7, 1.08 fold enrichment (6-mer frequency, TF over GST control); with ELF5 it was 1.17 fold enrichment (6-mer frequency, TF over GST control); with ETV3 it was 1.3 fold enrichment (6-mer frequency, TF over GST control); in the assay with ETV6, 1.19 fold enrichment (6-mer frequency, TF over GST control).

The record behind these values is publication PMC7862700, “An all-to-all approach to the identification of sequence-specific readers for epigenetic DNA modifications on cytosine”.
